PubChem BioAssay AID588342 (National Center for Advancing Translational Sciences (NCATS), 2011)
About 25,000 (6.9%) of roughly 360,000 compounds were called active. About 9% were inconclusive and are not listed. Shown is part of a subset that was picked to be rich in actives. Values without a mark were called inactive. Calls follow the shape of the dose curve; as a rule, active = well fitted inhibition curve with a large enough effect; inconclusive = small, poorly fitted or top-dose-only effect; inactive = flat fitted curve, though single readings scatter.

Each molecule was assayed against Luciferin 4-monooxygenase (Photinus pyralis) (UniProt P08659) (assay: qHTS profiling assay for firefly luciferase inhibitor/activator using purifed enzyme and Km concentrations of substrates (counterscreen for miR-21 project)). Conditions: purified FLuc, luminescence inhibition; series mostly up to 57.5 µM; activity change, negative = inhibition: at the top concentration.
Method in brief: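 Purified P. pyralis luciferase, 10 nM final, with Km-level 10 uM D-luciferin and 10 uM ATP in 50 mM Tris acetate pH 7.5, 10 mM Mg acetate, 0.01% Tween-20, 0.05% BSA; 6-point qHTS titration about 60 µM downward; luminescence read.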
Also: nearly all actives have a fitted effect of over 55% in size.
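For activity change, negative = inhibition in this document: plate controls were vehicle for no effect and reference inhibitor for full effect.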
Potency is read from the fitted curve at half-maximal effect.

Sequence of Luciferin 4-monooxygenase (Photinus pyralis) (P08659 whole entry, looked up): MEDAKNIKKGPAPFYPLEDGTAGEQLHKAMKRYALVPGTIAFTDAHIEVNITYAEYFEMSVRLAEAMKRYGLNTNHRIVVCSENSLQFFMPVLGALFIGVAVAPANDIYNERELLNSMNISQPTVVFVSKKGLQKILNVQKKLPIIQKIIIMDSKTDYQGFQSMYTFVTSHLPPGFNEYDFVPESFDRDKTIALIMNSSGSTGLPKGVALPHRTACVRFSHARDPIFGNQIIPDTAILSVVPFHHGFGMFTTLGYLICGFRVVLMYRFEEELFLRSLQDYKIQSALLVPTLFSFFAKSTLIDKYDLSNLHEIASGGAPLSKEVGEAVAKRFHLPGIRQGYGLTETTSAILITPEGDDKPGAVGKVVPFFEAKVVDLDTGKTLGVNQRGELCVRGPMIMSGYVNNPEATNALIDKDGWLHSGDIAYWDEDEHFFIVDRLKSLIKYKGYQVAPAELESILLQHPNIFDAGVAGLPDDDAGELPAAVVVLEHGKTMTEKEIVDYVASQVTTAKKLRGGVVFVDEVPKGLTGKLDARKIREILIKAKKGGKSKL

Structure (SMILES) | activity change, negative = inhibition | Potency
O=C(N/N=C/c1ccc(Br)o1)c1cncc(Br)c1 | -5.46% | 
COc1ccc(OC)c(Nc2nc3ccccc3n3cnnc23)c1 | -12.2% | 
O=C1OC(C(=O)Nc2cccc(Br)c2)Cc2ccccc21 (stereo unspecified) | -0.169% | 
Cc1ccc(S(=O)(=O)N(CC(=O)Nc2ccc(Cl)cc2Cl)c2ccccc2C)cc1 | -2.42% | 
CCCCOc1ccc(-c2nnc(-c3ccco3)o2)cc1 |  | 2.39 µM (active)
COCc1nnc(NC(=O)CS(=O)(=O)Cc2ccccc2)s1 | 0.467% | 
O=C(NCCNc1ccc([N+](=O)[O-])cc1Cl)c1ccccc1F | -29% | 
Cc1ccc(CNC(=O)CC(NC(=O)c2ccccc2)c2ccccc2)cc1 (stereo unspecified) | 6.17% | 
O=C(N/N=C/c1ccco1)c1ccc(NC(=O)C2CC2)cc1 | -5.08% | 
O=C(NCc1ccccc1)c1cc(-c2cccc(Cl)c2)on1 | 2.29% | 
CCC(C)c1ccc2oc(-c3ccc(NC(=O)c4cc5ccccc5o4)cc3)nc2c1 (stereo unspecified) | -2.07% | 
CCOC(=O)c1cc(NC(=O)c2ccc(F)cc2)c(=O)n2c1oc1ccccc12 | -2.27% | 
CCOC(=O)c1ccccc1NC(=O)c1nn(-c2ccc(OC)c(Cl)c2)c(=O)c2c1c1ccccc1n2C | -1.01% | 
Cc1ccc(C)c(NC(=O)C(c2ccccc2)N2CCN(CC(=O)NC3CC3)CC2)c1 (stereo unspecified) | 5.73% | 
COc1ccc(C(=O)N/N=C(\C)CC(=O)Nc2ccc(Cl)cn2)cc1 | -14.9% | 
COc1ccc(CCn2cc3c(c2-c2ccc(Br)cc2)c(=O)n(C)c(=O)n3C)cc1OC | -4.89% | 
O=C(c1cc(-c2ccc(Cl)s2)nc2ccccc12)N1CCOCC1 |  | 23.9 µM (active)
O=C(C1CCC1)N1CCN(S(=O)(=O)c2ccc([N+](=O)[O-])cc2)CC1 | 3.04% | 
O=C(c1cc(-c2ccccc2O)on1)N1CCCC1 |  | 6.75 µM (active)
COc1cccc(CNC(=O)CCc2nc(-c3ccc(C)cc3)no2)c1 | 1.48% | 
CCOC(=O)c1c(C)[nH]c(C2=NNC(=NC(C)COC)SC2)c1C (stereo unspecified) |  | 8.49 µM (active)
COC(=O)[C@@H]1CCCN1C(=O)c1cc(COc2cccc3cccnc23)on1 | -2.66% | 
C[C@@H]1O[C@@H](OC[C@H]2O[C@@H](Oc3c(-c4ccc(O)cc4)oc4cc(O)cc(O)c4c3=O)[C@H](O)[C@@H](O)[C@@H]2O)[C@H](O)[C@H](O)[C@H]1O | 3.05% | 
O=C(COC(=O)C1CCCCC1)Nc1ccc([N+](=O)[O-])cc1 |  | 16.9 µM (active)
O=C1CC[C@H](O)CCN1[C@H](CSc1ccc(Br)cc1)Cc1ccccc1 | -2.89% | 
CCc1sc(C(=O)N2CCN(CC(=O)Nc3cccc(F)c3)CC2)cc1C |  | 13.5 µM (active)

Structure (SMILES) | activity change, negative = inhibition | Potency
CCCCn1nc(C(=O)OCC(=O)Nc2sccc2C(N)=O)c2ccccc2c1=O | -1.34% | 
CCCSc1ncc(Cl)c(C(=O)Nc2sc3c(c2C(=O)NCCOC)CCCC3)n1 | -5.29% | 
COc1cccc(CNC(=O)Cn2c(=O)c3cccn3c3ccc(F)cc32)c1OC | 1.88% | 
Cc1cc(N2CCOCC2)nc(-c2ccc(Br)cc2)n1 | -5.76% | 
CCOc1ccc2c(c1)C(c1ccc(C)cc1)=NNC(c1ccc(C)cc1)=N2 |  | 23.9 µM (active)
Cc1ccc(/C=N/NC(=O)CN2CCN(Cc3ccccc3)CC2)s1 | -3.1% | 
O=C(N/N=C/c1cccnc1)c1cc2ccccc2cc1O |  | 5.36 µM (active)
CCOc1ccc(S(=O)(=O)Nc2ccc(S(=O)(=O)Nc3cc(OC)ccc3OC)cc2)cc1 | 1.85% | 
O=C(Nc1ccc(Br)c2cccnc12)c1ccc(Cn2cc([N+](=O)[O-])cn2)o1 | 1.86% | 
O=c1c(Cl)c(NC2CC2)cnn1-c1ccccc1 | 3.08% | 
COc1ccc(S(=O)(=O)n2nc(C)c(S(=O)(=O)N3CCCCCC3)c2C)cc1 | 4.77% | 
COc1cccc(-n2c(SCC(=O)c3c[nH]c4ccccc34)nc3ccccc3c2=O)c1 | 3.3% | 
Cn1c(CC(=O)NNC(=O)c2ccccc2F)nc2ccccc21 | 2.54% | 
Cc1nc(C)c(-c2csc(NCCc3ccccc3)n2)s1 |  | 16.9 µM (active)
COc1cc(C(=O)OC2CCOC2=O)c([N+](=O)[O-])cc1OC (stereo unspecified) | 0.894% | 
CCc1ccc(-c2nn(-c3ccccc3C)cc2C(=O)N2CCN(C3CCS(=O)(=O)C3)CC2)cc1 (stereo unspecified) | 2.23% | 
CCN1CCN(CCCNC(=O)c2cnn(-c3ccc(C)cc3C)c2C2CCN(C(=O)OC(C)(C)C)CC2)CC1 | -2.56% | 
COc1ccc(NC(=O)ON=C2c3ccccc3-c3ccccc32)cc1 |  | 21.3 µM (active)
Cc1cc(C)c2oc(C(=O)Nc3ccc(S(=O)(=O)Nc4nccc(C)n4)cc3)cc(=O)c2c1 | -0.483% | 
CCOC(=O)c1sc(N)c(C#N)c1COC(=O)C1=COCCO1 | -1.27% | 
CCC(=O)N1CCc2cc(Br)cc(S(=O)(=O)NCc3ccc(Cl)cc3)c21 | -8.46% | 
CCS(=O)(=O)N1Cc2ccccc2CC1C(=O)Nc1nc2ccc(F)cc2s1 (stereo unspecified) |  | 15.1 µM (active)
C/C(=N\Nc1ncc(Cl)cc1Cl)c1cccs1 |  | 9.53 µM (active)
Cc1ccc(C(=O)O/N=C(\N)c2ccccn2)cc1Cl |  | 0.169 µM (active)
CCCCN(CC)CCCNC(=O)Cn1ncc2c([nH]c3ccc(C)cc32)c1=O | -6.5% | 
Cc1ccc(-c2nn(-c3ccccc3)cc2C(=O)Nc2cccc(S(=O)(=O)N3CCOCC3)c2)cc1 | -3.14% | 

Structure (SMILES) | activity change, negative = inhibition | Potency
CC(NC(=O)CCc1cn(Cc2ccccc2Cl)c2ccccc12)c1ccccc1 (stereo unspecified) | 6.58% | 
O=C(c1ccc2c(c1)N(Cc1ccccc1F)C(=O)c1ccccc1S2(=O)=O)N1CCOCC1 | -3.29% | 
COc1cccc(-c2nnc(NC(=O)c3ccc(S(=O)(=O)N(CC(C)C)CC(C)C)cc3)o2)c1 | 2.84% | 
COc1ccc(CCNC(=O)c2c(C)nn(-c3ccccc3)c2Cl)cc1 | 0.672% | 
CCN1C(=S)N[C@@H](c2cccc(C(F)(F)F)c2)C(C(=O)OC)=C1C | 0.99% | 
C[C@H](NC(=O)NCCc1ccccc1)C(=O)O | -5.46% | 
Cc1ccc(NC(=O)c2ccc(Oc3ncccn3)cc2)cc1 |  | 15.1 µM (active)
O=C(c1ccc(F)cc1)n1c(=S)nc2ccccn21 |  | 0.269 µM (active)
Cc1c(CNC(C)c2ccccc2)c(C(=O)O)c(C)n1Cc1c(F)cccc1Cl (stereo unspecified) | -7.24% | 
CC(NC(=O)C(=O)N/N=C/c1ccc(Cl)cc1)c1ccccc1 (stereo unspecified) | -1.64% | 
Cn1c(-c2ccc(C(F)(F)F)cc2)cc2onc(-c3ccccc3)c2c1=O |  | 0.536 µM (active)
Cc1ccnc(N2CCCC(C(=O)NC3CC3)C2)n1 (stereo unspecified) | 0.897% | 
C/C(=N\c1nc2ccccc2n1C)c1cc(Cl)ccc1O | 1.93% | 
CC(C)CCNC(=O)CC1C(=O)N(Cc2ccccc2)C(C)c2nc3ccccc3n21 (stereo unspecified) | 6.94% | 
Nc1nc(-c2sc3nc4c(cc3c2N)CCCC4)nc(N2CCOCC2)n1 |  | 0.675 µM (active)
COc1ccc(OCc2ccc(-c3nc4ccccc4c(=O)n3N)o2)cc1 |  | 12 µM (active)
O=C(Nc1cccc([N+](=O)[O-])c1)N1CCc2ccccc2C1 |  | 21.3 µM (active)
Cc1cccc(CC(=O)N2CC(=O)Nc3ccc(F)cc3C2c2ccccc2)c1 (stereo unspecified) | -1.47% | 
Cc1ccc(C)c(Oc2c(C(F)(F)F)oc3c(CN4CCN(C)CC4)c(O)ccc3c2=O)c1 | -1.22% | 
Cc1ccc(NC(=O)C(C)Sc2nnc(C3CC3)n2C2CC2)cc1S(=O)(=O)N1CCOCC1 (stereo unspecified) | 12.6% | 
CCOc1ccc(C(=O)NCC(=O)N2CCN(c3ccc(C(F)(F)F)cn3)CC2)cc1 | 6.42% | 
Cc1ccc(S(=O)(=O)NCCC(=O)NCc2ccc(Cl)cc2)cc1C | 1.46% | 
COC(=O)CCc1sc(Nc2ccc(Br)cc2)nc1-c1ccc(OC)cc1 | 1.08% | 
CCOC(=O)c1cn(Cc2cccc(C)c2)nn1 | 2.45% | 
CC(C)(C)c1ccc(/C=C2\Oc3c(ccc(O)c3CN3CCN(CCO)CC3)C2=O)cc1 | -7.13% | 
CC(C)CNC(=S)NC(=O)c1ccc(Cl)cc1 |  | 12 µM (active)

Structure (SMILES) | activity change, negative = inhibition | Potency
Cn1c(=O)c(C(=O)O)nn(-c2ccccc2)c1=O | -0.0194% | 
CCCC[C@]12Cc3cc(OC)c(OC)cc3C(O1)C1=C(CC3(CCCCC3)OC1=O)O2 | -0.0926% [at 11.5 µM] | 
Cc1cccc(NC(=O)CSc2nc3c(oc4ccccc43)c(=O)n2-c2ccc(F)cc2)c1 | 3.43% | 
CCOC(=O)C1CN(S(=O)(=O)c2ccc(F)cc2)C1 | -0.508% | 
COc1ccc(F)cc1C(=O)COC(=O)c1n[nH]c(=O)c2ccccc12 | -1.17% | 
CCc1ccc(NS(=O)(=O)c2ccc3[nH]cc(C(=O)NCCc4cccc(C)c4)c(=O)c3c2)cc1 | -6.98% | 
Cc1nn(Cc2ccccc2)c(C)c1C(=O)N1CCN(CC(=O)Nc2ccccc2Cl)CC1 | 0.182% | 
Cc1ccc(S(=O)(=O)NCc2nc3nc(C)cc(C)n3n2)cc1 | 0.546% | 
O=C(CCC1N=C2c3ccccc3N=C(SCc3ccccc3F)N2C1=O)NCCc1ccccc1 (stereo unspecified) | -5% | 
CCN(CC)S(=O)(=O)c1ccc2c(c1)nc(CN(C)C(=O)Nc1ccc(Cl)cc1)n2C | -19.2% | 
CCNC(=O)c1cnn(-c2ccccc2)c1-c1ccccc1 | -2.26% | 
CC(C)c1cc(C(=O)N/N=C/c2ccoc2)c(O)c(C(C)C)c1 | 5.96% | 
CC(C)Nc1nnc(SC(C)C(=O)N(C)C2CCCCC2)s1 (stereo unspecified) | 2.48% | 
Clc1ccc(N/N=C/c2cccs2)nn1 | -5.8% | 
O=C(/C=C/c1ccccc1[N+](=O)[O-])OCC(=O)N1CCCC1 | -2.54% | 
CCOc1ccc(CCNC(=O)c2ccc3c(c2)sc2nc(-c4ccc(F)cc4)cn23)cc1OCC | -8.52% | 
O=C(NNC(=S)Nc1ccc(Br)cc1Cl)c1ccco1 |  | 16.9 µM (active)
Fc1cc(F)c2nc(Nc3nc4c(F)cccc4s3)sc2c1 |  | 4.78 µM (active)
C/C(Cc1ccccc1)=N\NC(=O)CNC(=O)c1ccc2c(c1)OCCO2 | -18% | 
COC(=O)C1CCN(C(=O)c2ccc3oc(Cc4ccc(Cl)cc4)nc3c2)CC1 | 1.04% | 
COc1cc2ccccc2cc1C(=O)N(CCN(C)C)c1nc2c(F)cccc2s1 | -0.155% | 
CCOC(=O)c1ccc(N2C(=O)c3n[nH]c(C)c3C2c2ccc(O)c(OC)c2)cc1 (stereo unspecified) | 6.1% | 
COc1ccc(Cn2ccnc2SCC(=O)Nc2ccc3c(c2)OCO3)cc1 | -1.75% | 
